In PubChem BioAssay:
Activity calls are given as the source filed them.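 Rule for the calls, unless noted: active = fluorescence slope after compound addition differing from the mean of all screened samples at 99.7% confidence, in either direction; inactive = the rest.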

Legend:
[1] = inhibitors of TNFa-induced NFkB p65 translocation, primary screen, imaging, HUVEC, MLSMR starter and 10KST1 sets (AID 438;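 active = inhibition above 20% together with a positive visual image hit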;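 note: compound added about 3h40 before a 20 min TNFalpha stimulation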;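 for inhibition: signal is the nuclear over cytoplasmic p65 intensity ratio per well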); conditions: HUVEC TNFa-induced p65 nuclear translocation; cell count: measured here: nuclei count (cytotoxicity indicator), at 2.08 µM; inhibition: at 2 µM, stronger effect = higher value, 0% TNFa-plus-vehicle, 100% no-TNFa wells
[2] = inhibitors of mutant huntingtin aggregation, primary screen, imaging, exon1htt(103Q)mCFP cells, high-content imaging (AID 483;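 active = visual image review flags a hit and inhibition of aggregation exceeds 20%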;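 note: compound exposure lasted 3 days before fixation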;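 for nuclei count: percent of the per-plate median nuclei count of sample wells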); conditions: exon1htt(103Q)mCFP cell line, aggregate imaging, at 2 µM; inhibition of aggregation: stronger effect = higher value; nuclei count: measured here: cell count, toxicity
[3] = inhibitors of E-selectin induction by TNFa, primary screen, imaging, HUVEC, immunofluorescence, MLSMR starter and 10KST1 sets (AID 487;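 active = visually confirmed hit in the image check and inhibition above 20%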;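 for inhibition: signal is fraction of cell area covered by stained E-selectin grains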;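 for nuclei count: 100% = median nuclei count of all wells on the same plate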); conditions: HUVEC TNFalpha-induced E-selectin immunofluorescence imaging, at 2 µM; inhibition: stronger effect = higher value; nuclei count: measured here: cell number, toxicity
[4] = target: Voltage-gated potassium channel subunit beta-2 (Rattus norvegicus) (UniProt P62483); assay: KvBeta enzyme negative modulators, primary screen, biochemical, NADPH fluorescence (AID 622;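 active = fluorescence slope higher than the sample average by over 3 SD, cut at about -0.22 in these data, passing the limit was not always enough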;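 note: slope of raw intensity against log time taken from 70 to 1610 s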); conditions: recombinant KvBeta, 4-cyanobenzaldehyde reduction, at 10 µM, stronger effect = higher value
[5] = target: Voltage-gated potassium channel subunit beta-2 (Rattus norvegicus) (UniProt P62483); assay: KvBeta positive modulators, primary screen, biochemical, NADPH fluorescence (AID 623;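 active = NADPH fluorescence slope more negative than the mean of all samples by about 3 SD, 99.7% confidence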;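 note: fluorescence intensity change per second fitted from 20 to 320 s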); conditions: Recombinant KvBeta, NADPH fluorescence decrease slope, 10 min; at 10 µM; stronger effect = lower value
[6] = target: Alpha-2C adrenergic receptor (Homo sapiens) (UniProt P18825); assay: modulators of alpha2C/GIRK thallium flux, primary screen, cell-based, HEK293 alpha2C/GIRK1/2 (AID 624); conditions: thallium flux BTC fluorescence, at 10 µM, actives lie on both sides;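 note: slope of fluorescence ratio to pre-addition baseline per second over 15 to 24 s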
[7] = inhibitors of Sendai virus-induced IRF3 signaling, primary screen, TLR/RLR signaling modifier project, cell-based, Sendai virus stimulus, luciferase, 10K MLSCN set (AID 602276;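 active = inhibition at or above 50% at 10 µM; inactive = inhibition below 50%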;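 note: firefly luciferase from ISG56 promoter only with Renilla not read in this screen; 0% = Sendai virus plus DMSO and 100% = medium plus DMSO without virus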); conditions: HEK293 RL24 IRF3 luciferase reporter, at 10 µM, stronger effect = higher value
[8] = inhibitors of poly I:C-induced TLR3 signaling, primary screen, cell-based, poly I:C stimulus, luciferase, 10K MLSCN set (AID 602277;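 active = inhibition of the reporter signal at or above 50%; inactive = inhibition below 50%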); conditions: HEK293-TLR3 RL24 IRF3 luciferase reporter, at 10 µM, stronger effect = higher value

Sequence of Alpha-2C adrenergic receptor (Homo sapiens) (P18825 whole entry, looked up): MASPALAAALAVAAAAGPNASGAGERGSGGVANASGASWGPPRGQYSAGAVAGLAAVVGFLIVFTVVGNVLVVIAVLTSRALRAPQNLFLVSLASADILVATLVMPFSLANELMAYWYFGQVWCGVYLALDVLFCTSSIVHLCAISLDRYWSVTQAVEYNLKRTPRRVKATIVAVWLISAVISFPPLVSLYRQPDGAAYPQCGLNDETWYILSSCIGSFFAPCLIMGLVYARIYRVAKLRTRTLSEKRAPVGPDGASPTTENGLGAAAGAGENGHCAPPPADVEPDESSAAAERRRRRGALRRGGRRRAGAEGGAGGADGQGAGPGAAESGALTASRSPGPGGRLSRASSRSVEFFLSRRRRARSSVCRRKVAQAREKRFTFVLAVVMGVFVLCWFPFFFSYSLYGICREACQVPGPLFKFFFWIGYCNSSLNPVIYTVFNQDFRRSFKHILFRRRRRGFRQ
Sequence of Voltage-gated potassium channel subunit beta-2 (Rattus norvegicus) (P62483 whole entry, looked up): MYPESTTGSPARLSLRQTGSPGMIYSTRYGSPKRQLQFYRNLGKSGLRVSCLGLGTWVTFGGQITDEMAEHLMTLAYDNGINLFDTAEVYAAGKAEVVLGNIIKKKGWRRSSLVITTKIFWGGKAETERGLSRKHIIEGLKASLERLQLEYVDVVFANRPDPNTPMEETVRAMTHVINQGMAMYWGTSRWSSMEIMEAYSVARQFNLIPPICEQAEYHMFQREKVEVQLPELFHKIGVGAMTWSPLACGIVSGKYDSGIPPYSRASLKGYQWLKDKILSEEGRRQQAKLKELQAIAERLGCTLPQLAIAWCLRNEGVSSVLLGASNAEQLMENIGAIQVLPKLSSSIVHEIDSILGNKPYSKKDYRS

Row | SMILES | cell count [1] | inhibition [1] | inhibition of aggregation [2] | nuclei count [2] | inhibition [3] | nuclei count [3] | fluorescence slope [4] | NADPH fluorescence slope [5] | slope [6] | inhibition [7] | inhibition [8]
1 | CCN(CC)CCN1C(=O)C(=O)/C(=C(/O)c2c(C)[nH]c(C(=O)OC)c2C)C1c1ccccc1OC (centres undefined) | 280 | 1% (inactive) | -20.7% (inactive) | 109% | -11.7% (inactive) | 101% | -0.454 (inactive) | -4.2e-05 (inactive) | 0.00204 (inactive) | 7.54% (inactive) | 34.9% (inactive)
2 | CCOC(=O)C1=C(C)N=C2SCCC(=O)N2C1c1cc(Br)ccc1OC (centres undefined) | 466 | 2.7% (inactive) | -4.8% (inactive) | 108% | -16% (inactive) | 85% | -0.499 (inactive) | 7.4e-06 (inactive) | 0.00736 (inactive) | 17.2% (inactive) | 20.9% (inactive)
3 | CCN=C1SC(CC(=O)Nc2ccccc2)C(=O)N1CC (centres undefined) | 265 | 3.4% (inactive) | 26.6% (inactive) | 92% | -95.4% (inactive) | 109% | -0.341 (inactive) | -1.1e-05 (inactive) | 0.00797 (inactive) | 8.21% (inactive) | 30% (inactive)
4 | Cc1cccc(NC(=O)COc2ccc(Br)cc2)n1 | 457 | -12.1% (inactive) | -8.7% (inactive) | 110% | 26.7% (inactive) | 124% | -0.437 (inactive) | 6.5e-05 (inactive) | 0.00667 (inactive) | 2.6% (inactive) | -9.96% (inactive)
5 | CCOC(=O)N1CCC(NC(=O)Cn2c3c(c(-c4ccccc4Cl)cc2=O)CCC3)CC1 | 528 | -3.3% (inactive) | 4.5% (inactive) | 98.3% | -105% (inactive) | 120% | -0.54 (inactive) | -2.2e-05 (inactive) | 0.00573 (inactive) | 9.23% (inactive) | 30.1% (inactive)
6 | O=C(NCc1ccco1)c1ccccc1Nc1ccc(F)cc1 | 575 | -7.2% (inactive) | 47.6% (active) | 67.1% | -30.4% (inactive) | 103% | -0.308 (inactive) | -5e-05 (inactive) | 0.00433 (inactive) | 5.52% (inactive) | -2.76% (inactive)
7 | Cc1cc(C)n2nc(SCc3cc(=O)n4ccccc4n3)nc2n1 | 536 | -16.3% (inactive) | 13% (inactive) | 66.3% | -75.8% (inactive) | 112% | -0.29 (inactive) | -4.7e-06 (inactive) | 0.00424 (inactive) | 5.17% (inactive) | 14.4% (inactive)
8 | CC(=O)Nc1ccc(S(=O)(=O)N2CCC(NC(C)=O)(c3cccc(F)c3)CC2)cc1 | 682 | -5.8% (inactive) | -25.6% (inactive) | 130% | -10.1% (inactive) | 109% | -0.494 (inactive) | -4.3e-05 (inactive) | 0.0062 (inactive) | 8.44% (inactive) | 28.9% (inactive)
9 | CCOC(=O)c1ccc(NC(=O)CSc2n[nH]c(-c3ccncc3)n2)cc1 | 590 | -1.9% (inactive) | 7.2% (inactive) | 99.9% | -26.4% (inactive) | 110% | -0.592 (inactive) | -3.8e-05 (inactive) | 0.00612 (inactive) | -5.95% (inactive) | -15.4% (inactive)
10 | Cc1cc(C)c2c(C)nn(C3CCCCC3)c2n1 | 318 | 1.7% (inactive) | 27.2% (inactive) | 79.1% | 33.7% (inactive) | 86.7% | -0.514 (inactive) | 1.4e-05 (inactive) | 0.00644 (inactive) | -18.5% (inactive) | -5.34% (inactive)
11 | O=C(CCNS(=O)(=O)c1cccs1)Nc1ccccc1F | 714 | -16.8% (inactive) | -2.2% (inactive) | 102% | -9.8% (inactive) | 109% | -0.3 (inactive) | -6.3e-05 (inactive) | 0.00565 (inactive) | 6.58% (inactive) | 7.01% (inactive)
12 | COc1ccc(-c2nnn(CC(=O)c3ccc4c(c3)OCCO4)n2)cc1OC | 507 | -17.7% (inactive) | -8.1% (inactive) | 122% | 17.9% (inactive) | 126% | -0.48 (inactive) | -4.4e-05 (inactive) | 0.00479 (inactive) | 19.3% (inactive) | 19.3% (inactive)
13 | CC(=O)c1cnc2cc(-c3ccccc3)nn2c1C | 283 | 7.2% (inactive) | 26.1% (inactive) | 84.2% | -84.1% (inactive) | 97.5% | -0.343 (inactive) | -5.4e-05 (inactive) | 0.00763 (inactive) | -65.5% (inactive) | -115% (inactive)
14 | CCCc1cc(C(=O)Nc2ccccc2SC)no1 | 849 | 5.8% (inactive) | -12.6% (inactive) | 108% | -35.7% (inactive) | 121% | -0.597 (inactive) | -2.4e-05 (inactive) | 0.00474 (inactive) | -22% (inactive) | -51.6% (inactive)
